High-throughput results as filed in PubChem BioAssay.
ADAM17 inh = ADAM17 inhibitors, primary screen, biochemical, QFRET | inhibition, % at 6.95 µM | Disintegrin and metalloproteinase domain-containing protein 17 (Homo sapiens), P78536 | AID 720648, 2013 | 370,000 compounds, 0.83% hits | recombinant ADAM17, EDANS/DABCYL FRET peptide cleavage;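 active means inhibition above the mean of compounds lying between control limits plus 3 SD, set per campaign, cut at about 8.5% in these data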;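 further: 0% = DMSO-only wells as the low control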
ADAM10 inh = human ADAM10 inhibitors, primary screen, biochemical, QFRET, HTS | recombinant ADAM10, EDANS/DABCYL FRET peptide cleavage, 3 h | inhibition, % at 7 µM | 370,000 compounds, 0.62% hits;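 active means inhibition above a per-campaign cutoff equal to the mean of compounds falling between control-based bounds plus 3 SD, cut at about 20% in these data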;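 further: 0% = DMSO wells while the 100% control is not disclosed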
Target sequence (O14672 214-748 limits assumed): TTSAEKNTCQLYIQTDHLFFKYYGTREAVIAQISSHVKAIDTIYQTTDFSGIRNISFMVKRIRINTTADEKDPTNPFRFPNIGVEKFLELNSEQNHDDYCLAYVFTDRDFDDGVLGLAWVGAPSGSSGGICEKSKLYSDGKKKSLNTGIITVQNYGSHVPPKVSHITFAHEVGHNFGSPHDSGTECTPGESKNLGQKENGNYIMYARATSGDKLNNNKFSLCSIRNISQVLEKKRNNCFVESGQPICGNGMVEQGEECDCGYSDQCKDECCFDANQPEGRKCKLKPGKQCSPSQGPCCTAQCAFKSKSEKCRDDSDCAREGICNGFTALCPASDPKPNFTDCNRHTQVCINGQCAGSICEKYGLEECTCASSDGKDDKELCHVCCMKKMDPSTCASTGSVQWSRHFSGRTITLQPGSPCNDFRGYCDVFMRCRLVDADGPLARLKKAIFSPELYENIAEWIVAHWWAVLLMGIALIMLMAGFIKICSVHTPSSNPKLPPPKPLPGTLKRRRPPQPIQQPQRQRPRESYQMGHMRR
APOBEC3A inh = APOBEC3A ssDNA deaminase inhibitors, primary screen, selectivity assay for APOBEC3G inhibitor project, biochemical, FAM/TAMRA oligo cleavage fluorescence. inhibition, % at 20 µM. AID 493011, 2011. recombinant A3A, FAM/TAMRA ssDNA deamination fluorescence. 330,000 compounds, 0.41% hits;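 active means at least 40% inhibition at 20 µM here, with at most 30% in a related deaminase screen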;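 further: plate controls were A3A with DMSO for no effect and wells lacking A3A enzyme for full effect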
APOBEC3G inh = APOBEC3G DNA deaminase inhibitors, primary screen, biochemical, fluorescence, single-stranded DNA substrate, uHTS | 330,000 compounds, 0.28% hits | DNA dC->dU-editing enzyme APOBEC-3G (Homo sapiens), Q9HC16 | inhibition, % at 20 µM | recombinant A3G, ssDNA deamination FAM/TAMRA fluorescence;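 active means inhibition of at least 40% at 20 µM, with no more than 30% in the related APOBEC3A deaminase screen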;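 further: plate controls were DMSO wells with A3G for no effect and wells lacking A3G enzyme for full effect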
CendR NRP1 mod = modulators of CendR peptide binding to NRP-1, primary screen, biochemical, fluorescence polarization, uHTS | Neuropilin-1 (Homo sapiens), O14786 | FAM-RPARPAR peptide binding to NRP-1 | inhibition, % at 25 µM | 360,000 compounds, 0.85% hits;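 active means inhibition or corrected inhibition above about 18%, plus a signal ratio from 0.5 to 1.5, limit read from the data, passing the limit was not always enough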
Numbers without * were called inactive; ! = a repeat was not active. Compounds with a hit are over-represented: about 2.4% of the library has one in this group of screens.

How did COC(=O)c1cccc(NC(=O)c2cccc(OC)c2)c1 do in these assays?
ADAM17 inh: -1; ADAM10 inh: 5; APOBEC3A inh: -1; APOBEC3G inh: -1; CendR NRP1 mod: 23*

How did CC(=O)N1c2cc(S(=O)(=O)Nc3c(C)n(C)n(-c4ccccc4)c3=O)c(Br)cc2CC1C (stereo not given) do in these assays?
ADAM17 inh: -3; ADAM10 inh: -3

Results for CCOC(=O)CNC(=O)CSc1nnc(-c2cccs2)o1 ?
ADAM17 inh: 1; ADAM10 inh: -4

What do the screens show for `CC(=O)Nc1ccc(NC(=O)Cn2cc3c(n2)CCC(C)C3)cc1` (stereo not given)?
ADAM17 inh: -1; ADAM10 inh: 1

How did CCOC(=O)COc1ccc(/C=C/[N+](=O)[O-])c(OCC(=O)OCC)c1 do in these assays?
ADAM17 inh: 9.1*; ADAM10 inh: 9; APOBEC3A inh: -5; APOBEC3G inh: -4; CendR NRP1 mod: 4

Results for COc1cccc(C2NC(c3cccc(OC)c3O)C(C)C(=O)C2C)c1O (stereo not given) ?
ADAM17 inh: 1; ADAM10 inh: 1; APOBEC3A inh: 2; APOBEC3G inh: 2; CendR NRP1 mod: -7

What do the screens show for `CC(C)c1ccc(C(=O)N2CCCC(c3cc(C(=O)Nc4ccc5c(c4)OCO5)no3)C2)cc1` (stereo not given)?
ADAM17 inh: 3; ADAM10 inh: -3; CendR NRP1 mod: 22*

How did CCCC[C@H](C(=O)N(C)c1cccc(OC)c1)[C@@H](O)c1ccc(Cl)cc1 do in these assays?
ADAM17 inh: 0; ADAM10 inh: 7

How did CCn1cc(CNC(=O)c2cccc([N+](=O)[O-])c2)c(C)n1 do in these assays?
ADAM17 inh: -2; ADAM10 inh: -8; APOBEC3A inh: 0; APOBEC3G inh: -4; CendR NRP1 mod: -6

What do the screens show for `CCc1ccccc1NC(=O)c1ccccc1N1C(=O)C2C3C=CC(C3)C2C1=O` (stereo not given)?
ADAM17 inh: -4; ADAM10 inh: -11; APOBEC3A inh: -3; APOBEC3G inh: -7; CendR NRP1 mod: 22*

What do the screens show for `COc1ccc(C(=O)NCc2ccc(C)cc2)cc1S(=O)(=O)N1CCCc2ccccc21`?
ADAM17 inh: 18*; ADAM10 inh: 14; APOBEC3A inh: -4; APOBEC3G inh: -7; CendR NRP1 mod: 11

Results for Cc1ccc(C(=O)N/C(=C\c2ccccc2)C(=O)NCCCn2ccnc2)cc1 ?
ADAM17 inh: 0; ADAM10 inh: -6; APOBEC3A inh: 0; APOBEC3G inh: -4; CendR NRP1 mod: 23*

How did Fc1ccc(CNC(=S)NC2CCCC2)cc1 do in these assays?
ADAM17 inh: -5; ADAM10 inh: -3; APOBEC3A inh: -1; APOBEC3G inh: 3; CendR NRP1 mod: 32*

Results for COc1cc2c(cc1OC)C(=O)C(Br)CC2 (stereo not given) ?
CendR NRP1 mod: 26*

What do the screens show for `COc1ccc(CCC(=O)N2CCCc3ccccc32)cc1`?
ADAM17 inh: 1; ADAM10 inh: 2; APOBEC3A inh: -2; APOBEC3G inh: -7; CendR NRP1 mod: 28*

What do the screens show for `Oc1ccc2c(c1)OCC1(O)Cc3cc(O)c(O)cc3C21` (stereo not given)?
ADAM17 inh: -7; ADAM10 inh: -33; CendR NRP1 mod: 19

What do the screens show for `CC[C@H]1C=C[C@@H](C(=O)NS(=O)(=O)c2ccc(C)cc2)N(C(C)=O)C1`?
ADAM17 inh: -5; ADAM10 inh: -24

What do the screens show for `CC(C)(C)c1ccc(C(=O)c2c[nH]c(C(=O)NCC3CCCO3)c2)cc1` (stereo not given)?
ADAM17 inh: -2; ADAM10 inh: 3; APOBEC3A inh: -2; APOBEC3G inh: -8; CendR NRP1 mod: 7

Results for COc1ccc(Nc2nccc(-c3cccc(N)c3)n2)cc1 ?
ADAM17 inh: -2; ADAM10 inh: -1; APOBEC3A inh: -3; APOBEC3G inh: -7; CendR NRP1 mod: 20*

How did O=S(=O)(c1cccc2ccccc12)N1CCSC1 do in these assays?
ADAM17 inh: -2; ADAM10 inh: 3; APOBEC3A inh: 4; APOBEC3G inh: 2; CendR NRP1 mod: 30*

How did Cc1nc2nc(CSc3nnc(C)s3)cc(=O)n2[nH]1 do in these assays?
ADAM17 inh: -4; ADAM10 inh: -4; APOBEC3A inh: -1; APOBEC3G inh: -2; CendR NRP1 mod: 24*!

How did O=C(COc1ncnc2ccccc12)N1CCN(c2ccccc2)CC1 do in these assays?
ADAM17 inh: -3; ADAM10 inh: -3; APOBEC3A inh: 2; APOBEC3G inh: -2; CendR NRP1 mod: 12

How did c1ccc(CCNc2ccc3c(c2)Cc2ccccc2-3)nc1 do in these assays?
ADAM17 inh: -2; ADAM10 inh: 6; CendR NRP1 mod: 29*

How did Fc1ccccc1N1CCN(C2CCCN(Cc3cccc(C(F)(F)F)c3)C2)CC1 (stereo not given) do in these assays?
ADAM17 inh: -1; ADAM10 inh: 2; APOBEC3A inh: -1; APOBEC3G inh: -3; CendR NRP1 mod: -8

What do the screens show for `N[C@@H](Cc1ccc(O)cc1)c1nnc([C@H](CO)NC(=O)C2CCNCC2)o1`?
ADAM17 inh: 1; ADAM10 inh: -7; APOBEC3A inh: -2; APOBEC3G inh: -10; CendR NRP1 mod: 22*

Results for COc1ccc(Br)cc1CNC(=O)CCc1nc(-c2ccc(C)cc2)no1 ?
ADAM17 inh: -2; ADAM10 inh: 2; APOBEC3A inh: -1; APOBEC3G inh: -7; CendR NRP1 mod: 23*

What do the screens show for `COC(=O)CC#C[C@H](C)[C@@H](NS(C)(=O)=O)C1CCCCC1`?
ADAM17 inh: -2; ADAM10 inh: -4

What do the screens show for `COc1ccc([N+](=O)[O-])cc1NC(=O)CCNC(=O)Cn1ccc2ccccc2c1=O`?
ADAM17 inh: -3; ADAM10 inh: -3; APOBEC3A inh: 2; APOBEC3G inh: -3; CendR NRP1 mod: 30*

Results for COC/C=C/C1=CC2=CC(=O)C(C)(OC(=O)c3cnc4ccccc4n3)C(=O)C2=CN1CCCOC(C)C (stereo not given) ?
ADAM17 inh: -4; ADAM10 inh: -6; APOBEC3A inh: -2; APOBEC3G inh: -11; CendR NRP1 mod: 44*
